# Screening results deposited in PubChem BioAssay by National Center for Advancing Translational Sciences (NCATS).
# LDHA block: qHTS assay for inhibitors of human lactate dehydrogenase. activity change, % (values are at about 110 or 230 µM). purified LDHA, NADH/diaphorase-resazurin fluorescence; stronger effect = lower value. L-lactate dehydrogenase A chain (Homo sapiens), P00338. 0.15% of 480,000 active. AID 1347041, 2019; in the data active means activity change below about -30%; inconclusive means mostly about -25% to -30%;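 further: plate controls were DMSO wells for no effect and wells without enzyme for full effect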
#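 Human LDH5 (2 nM) was incubated with 0.06 mM NADH and 0.2 mM pyruvate for 5 min at room temperature in Tris pH 7.4. Remaining NADH was coupled through diaphorase/resazurin, and resorufin fluorescence was read at 0 and 20 min.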
# RORg inh: qHTS for inhibitors of ROR gamma transcriptional activity | Drosophila S2 Gal4-RORgamma UAS-luciferase reporter, 20 h | Potency, µM (highest dose often 53.6 µM), without a hit: top-dose activity change, negative = inhibition, most hits filed as inhibitors | 5.4% of 310,000 active | AID 2551, 2010; further: potency means the concentration at half of the fitted maximal effect; nearly all actives have a fitted effect of over 60% in size
# Target sequence (P51450 whole entry, looked up, the tested form may be a part): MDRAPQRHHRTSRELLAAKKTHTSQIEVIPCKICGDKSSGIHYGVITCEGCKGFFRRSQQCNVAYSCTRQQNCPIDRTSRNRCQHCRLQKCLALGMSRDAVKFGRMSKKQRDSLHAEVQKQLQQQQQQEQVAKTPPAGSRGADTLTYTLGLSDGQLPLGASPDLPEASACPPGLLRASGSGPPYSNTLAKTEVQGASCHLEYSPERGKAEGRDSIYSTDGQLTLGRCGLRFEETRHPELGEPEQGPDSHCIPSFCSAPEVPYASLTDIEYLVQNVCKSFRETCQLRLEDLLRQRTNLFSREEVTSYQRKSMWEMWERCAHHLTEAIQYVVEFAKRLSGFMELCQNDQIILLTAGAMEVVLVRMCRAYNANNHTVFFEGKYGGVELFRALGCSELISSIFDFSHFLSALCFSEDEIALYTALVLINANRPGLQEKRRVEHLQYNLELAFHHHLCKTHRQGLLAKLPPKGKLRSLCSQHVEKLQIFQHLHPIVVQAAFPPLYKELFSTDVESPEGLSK
#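 A Gal4/UAS one-hybrid system in insect cells: metallothionein-promoter Gal4–ROR gamma fusion plus Photinus luciferase reporter. Copper sulfate 700 uM final, 20 hr ambient incubation, luminescent detection after 10 min with reagent.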
# IL-1B inflam inh: qHTS for Inhibitors of Inflammasome Signaling: IL-1-beta AlphaLISA Primary Screen | THP-1 LPS/ATP IL-1B secretion, AlphaLISA, 16 h; stronger effect = lower value | activity change, % at 57.5 µM | 4.7% of 360,000 active | AID 743279, 2014; in the data active means activity change below about -50%; inconclusive means mostly about -30% to -49%
#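 THP-1 cells pretreated 1 hr with compounds (up to 57.5 uM final), then stimulated with LPS (250 ng/mL final) plus ATP (1.25 mM final); secreted IL-1B measured by AlphaLISA after 16 hr, decreased signal indicating inhibition.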
# TDP1 cell noCPT: qHTS for Inhibitors of human tyrosyl-DNA phosphodiesterase 1 (TDP1): qHTS in cells in absence of CPT | DT40 Tdp1-/- hTDP1 cells, no CPT, ATP luminescence, 48 h | Potency, µM (doses to about 46.2 µM), for the others: at the top dose activity change, negative = growth inhibition, most hits filed as inhibitors | 15% of 420,000 active | AID 686978, 2013; further: potency means the concentration at half of the fitted maximal effect; nearly all actives have a fitted effect of over 55% in size
#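 Camptothecin absent (DMSO only). Human TDP1-complemented DT40 knockout cells, 400 cells/well, 37 °C for minimum 48 hr; ATP measured via CellTiter-Glo, 30 min dark incubation, luminescence.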
# TDP1 cell CPT: qHTS for Inhibitors of human tyrosyl-DNA phosphodiesterase 1 (TDP1): qHTS in cells in presence of CPT | 12% of 420,000 active | AID 686979, 2013 | Potency, µM (series often up to 46.2 µM), for inactives: at the highest dose activity change, negative = growth inhibition, most hits filed as inhibitors | chicken DT40 Tdp1-/-;hTDP1 cells + 20 nM CPT, ATP luminescence, 48 h; further: potency means the concentration at half of the fitted maximal effect; nearly all actives have a fitted effect of over 55% in size
#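 Cell growth measured by CellTiter-Glo luminescence after a minimum 48 h, 37 C compound exposure with 20 nM CPT in Tdp1-knockout DT40 cells stably expressing hTDP1, seeded 400/well; qHTS titration format.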
# Gal4-VP16 FLuc: VP16 counterscreen qHTS for inhibitors of ROR gamma transcriptional activity; AID 2546, 2010; 3.5% of 310,000 active; Drosophila S2 Gal4-VP16 UAS-luciferase, luminescence, 20 h; Potency, µM (doses to about 53.6 µM), for inactives: at the highest dose activity, negative = inhibition, hits mostly inhibitors;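 further: Gal4-VP16 expression switched on by copper sulfate through the metallothionein promoter; potency means the concentration at half of the fitted maximal effect; nearly all actives have a fitted effect of over 50% in size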
# Numbers without * were called inactive; i = inactive; ? = inconclusive; . = no result shown; [ ] = another dose, or the depositor's remark. Most compounds without a hit are left out; they make up all but 18% or so of the library. Unless noted, the call rests on the fitted dose curve; in most records, active means well fitted curve in the direction sought with a large enough effect; inconclusive means small, poorly fitted or top-dose-only effect, or another doubt; inactive means no such curve, though single readings can be large; an effect the other way counts as inactive or inconclusive. Unless noted, on the % scale 0 is the no-effect control and ±100 the full control effect.
SMILES,LDHA block,RORg inh,IL-1B inflam inh,TDP1 cell noCPT,TDP1 cell CPT,Gal4-VP16 FLuc
Cc1nn(C)c(-c2n[nH]c(=S)n2Cc2ccco2)c1Cl,-10.9,?,40.9,3.2%,1.7%,?
COc1ccc(-c2cc(=O)c3ccccc3s2)cc1,-10.7,7.7%,-59.5*,?,?,-9.8%
Clc1ccc(C=Nc2ccc(Cl)c(Cl)c2)cc1Cl,-2.0,.,.,.,.,.
Cc1cc(C)n2nc(C(=O)OC(C(=O)c3c[nH]c4ccccc34)c3ccccc3)nc2n1 (stereo not drawn),-2.7,.,.,.,.,.
Cc1ccc(-n2nc3c(N4CCCC(C(=O)NCc5ccccc5C)C4)nnc(C)c3c2C)cc1 (stereo not drawn),6.5,.,.,14.6µM*,14.6µM*,.
COc1ccc2c(=O)c3c(=O)n(Cc4ccco4)c(C4CCCCC4)nc3oc2c1,.,-15.2%,.,.,.,-9.5%
CC(C)Sc1cc(N2CCOCC2)nc(-c2ccccc2)n1,0.0,0.8%,?,16.4µM*,23.1µM*,-4.2%
CC(=O)N1CCN(c2ccc(NC(=S)NC(=O)c3ccc(C)c([N+](=O)[O-])c3)cc2)CC1,-3.7,?,-18.5,?,-14.8%,7.94µM*
Cc1ccc(C)c(/C=N/Nc2cc(C(F)(F)F)ccc2Cl)c1,5.1,.,.,.,.,.
Cn1c(NCCO)nc2c1c(=O)n(Cc1ccccc1F)c(=O)n2C,-0.4,.,.,.,.,.
Cc1ccc(Cc2c(-c3ccc(Br)cc3)nc3ccc(Br)cn23)cc1,-0.1,.,45.3,?,18.4µM*,.
COc1ccc(C=C(C(C)=O)C(=O)c2ccccc2)cc1,5.0,.,-94.3*,?,?,.
CCOc1ccc(C(=O)Nc2ccc(N3CCN(C)CC3)cc2)cc1[N+](=O)[O-],1.6,-1.5%,-24.4,-27.4%,-20.7%,-17.0%[10 µM]
Cc1ccc(C)c(N2CCN(C(=O)c3cc4c(=O)n(Cc5cccs5)ccc4nc3C)CC2)c1,1.0,.,.,20.6µM*,23.1µM*,.
C/C(=N\Nc1cc(C)nc(NCc2ccccc2)n1)c1ccc([N+](=O)[O-])cc1,-6.6,7.8%,0.0,9.2µM*,13µM*,-4.6%
CC(C)c1ccc(NC(=O)C2Cc3c(-c4cccc(F)c4)ccnc3O2)cc1 (stereo not drawn),-0.4,.,-67.4*,9.2µM*,16.4µM*,.
CC(C)=CC(=O)Nc1ccccc1C(N)=O,-2.5,-4.7%,-16.5,-17.6%,-0.4%,-15.4%
COc1cccc(C(=O)Nc2nc(-c3ccccc3)c(-c3ccccc3)o2)c1,1.7,2.51µM*,75.7,?,?,3.16µM*
NS(=O)(=O)c1ccc(Oc2ccc(S(N)(=O)=O)cc2)cc1,0.9,22.4%,25.9,-8.9%,-27.0%,-0.3%
c1ccc2c(c1)c1ccccc1n1c(-c3ccc4c(c3)OCO4)nnc21,-1.6,-17.1%,-56.6*,20.6µM*,?,-4.5%
CC1C/C(=C\c2cccnc2)C(=O)/C(=C/c2cccnc2)C1 (stereo not drawn),-0.3,1.12µM*,-101.2*,0.731µM*,0.82µM*,0.631µM*
COC(=O)c1cc(-c2nc3ccccc3[nH]2)c(-c2ccc(OC)cc2)nc1C,0.6,.,.,.,.,.
Cc1ccc2c(c1)C1CC(C)(O2)N(c2cccc(C(=O)NCc3ccccn3)c2)C(=O)N1 (stereo not drawn),-5.6,10.8%,-4.6,?,?,-7.4%
COc1ccc2cc(C(=O)NCc3cccnc3-n3cccn3)c(C)nc2c1,5.2,.,.,.,.,.
CCOCCCNC(=O)c1ccc2c(=O)n(CCc3ccc(OC)c(OC)c3)c(=O)[nH]c2c1,-13.0,.,.,4.11µM*,6.51µM*,.
SMILES,LDHA block,RORg inh,IL-1B inflam inh,TDP1 cell noCPT,TDP1 cell CPT,Gal4-VP16 FLuc
Cc1ccc(/C=N/NC(=O)C2CC2)s1,3.8,.,.,.,.,.
Cn1c2ccccc2c(=O)c2ccc(F)cc21,-12.7,-22.1%,-50.6*,?,?,-2.7%
CCOC(=O)N1CCc2c(sc(NCc3cccc(F)c3)c2C(=O)Nc2ccc(OC)cc2)C1,10.4,.,.,16.4µM*,?,.
O=C(Nc1cc(C(F)(F)F)ccc1N1CCOCC1)c1ccccc1,-1.5,5.1%,-7.6,?,?,1.3%
Cc1cc(C)c(NC(=O)C(=O)NCC(c2cccnc2)N2CCN(Cc3ccccc3)CC2)c(C)c1 (stereo not drawn),2.1,.,.,5.8µM*,11.6µM*,.
CSc1ccc(C(C)NC(=O)c2ccccc2C)cc1 (stereo not drawn),3.2,.,.,.,.,.
O=C(c1ccc([N+](=O)[O-])o1)N1CCc2ccccc21,0.3,-35.5%,?,11.6µM*,10.3µM*,15.8%
CC(Sc1nnc2c(n1)[nH]c1ccccc12)C(=O)NC1CCCCC1 (stereo not drawn),-12.5,43.4%,-28.2,20.6µM*,23.1µM*,?
CCCCN(C)C(=O)c1oc2ccc(S(=O)(=O)N3CCCCCC3)cc2c1C,5.5,?,-67.6*,?,18.4µM*,-6.5%
Cc1nn(CC(O)COc2cccc(Br)c2)c(=O)c2ccccc12 (stereo not drawn),-0.7,.,.,.,.,.
COc1ccc(S(=O)(=O)N(CCCN2CCCC2=O)Cc2cc3c(C)cc(C)cc3[nH]c2=O)cc1,-0.4,30.7%,-54.2*,?,?,2.3%
c1ccc(-c2cc(-c3ccccc3)n(-c3ccccc3)n2)cc1,-0.1,.,.,.,.,.
CCOC(=O)CN1NC2(CCC(C)CC2)NC1=S (stereo not drawn),-9.3,?,-4.6,11.9%,-5.6%,?
COc1ccccc1N1CCN(C(=O)c2cc3c(=O)n(C)c4ccccc4c3s2)CC1,10.4,.,.,25.9µM*,?,.
CC(C)(C)NCCOCCOc1ccccc1-c1ccccc1,?,-4.0%,5.4,?,11.6µM*,2.3%
Cc1c(Cl)cccc1Nc1nn2c(=O)c3ccc(C(=O)NCCc4ccccc4)cc3nc2s1,-1.2,.,.,5.17µM*,8.2µM*,.
Cc1oc(-c2cccs2)nc1CC(=O)N1CCC1,0.0,.,.,.,.,.
CC(C)c1ccc2cc(C(=O)NCc3ccco3)[nH]c2c1,1.4,.,.,.,.,.
